# NS1 function inh = blocks influenza NS1 protein function; Potency, µM (top dose mostly 46.1 µM), without a hit: top-dose activity, positive = more growth; actives 0.4% (n = 270,000); calls by dose curve; note: actives are rising curves; nearly all actives have a fitted effect of over 50% in size
#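 S. cerevisiae expressing influenza A NS1, grown in glucose, washed, then diluted 1:100 into pH 6.0 -URA galactose medium with 23 nl compound. Growth recovery read as OD600; NS1-free strain serves as control.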
# LmPK inh = blocks Leishmania mexicana pyruvate kinase activity. Q27686. purified LmPK, Kinase-Glo ATP luminescence, 1 h. Potency, µM (series often up to 57.5 µM), inactives show at the top dose activity change, negative = inhibition, actives largely listed as inhibitors. actives 0.37% (n = 290,000). AID 1721; note: % is set by controls: 0 for no effect and ±100 for the full control effect
# Target sequence (Q27686 whole entry, looked up): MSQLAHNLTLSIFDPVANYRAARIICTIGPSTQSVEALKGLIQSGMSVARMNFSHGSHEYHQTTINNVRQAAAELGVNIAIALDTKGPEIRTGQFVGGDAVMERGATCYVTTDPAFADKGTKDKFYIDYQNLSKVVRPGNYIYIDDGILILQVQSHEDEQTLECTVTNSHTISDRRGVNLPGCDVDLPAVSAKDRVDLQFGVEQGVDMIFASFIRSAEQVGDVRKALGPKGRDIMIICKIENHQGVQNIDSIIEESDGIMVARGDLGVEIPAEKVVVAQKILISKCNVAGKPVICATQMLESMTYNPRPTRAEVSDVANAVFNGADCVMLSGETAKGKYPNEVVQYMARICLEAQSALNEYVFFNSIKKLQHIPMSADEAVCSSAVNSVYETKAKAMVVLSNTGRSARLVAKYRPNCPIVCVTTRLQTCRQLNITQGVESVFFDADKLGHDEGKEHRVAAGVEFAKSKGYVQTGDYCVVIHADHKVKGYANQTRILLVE
#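 Kinase-Glo luminescence read after 1 h RT reaction of 0.1 nM LmPK with 0.5 mM PEP and 0.1 mM ADP. Activity scaled between uninhibited and enzyme-free controls.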
# Giardia FBPA inh-1 = inhibitors of Giardia lamblia fructose-1,6-bisphosphate aldolase; purified Giardia FBPA; AID 2451; Potency, µM (titrated, usually from 59.6 µM), without a hit: at the highest dose activity, negative = inhibition, hits mostly inhibitors; actives 0.71% (n = 290,000); A8B2U2; note: % is set by controls: 0 for no effect and ±100 for the full control effect; nearly all actives have a fitted effect of over 55% in size
#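 Giardia FBPA (40 nM reagent) was preincubated 10 min at RT with compound (up to 57.5 uM final), then substrate plus GAPDH/TPI/NAD/arsenate coupling system with diaphorase/resazurin was added; resorufin fluorescence (525/598 nm) was read after 20 min.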
# TbPYK inhibitor = T. brucei pyruvate kinase inhibition; TbPYK enzyme, Kinase-Glo Plus ATP luminescence, 45 min; Potency, µM (series often up to 76.8 µM), for the others: top-dose activity, negative = inhibition, most hits filed as inhibitors; actives 0.12% (n = 410,000); AID 624173; note: % is set by controls: 0 for no effect and ±100 for the full control effect; nearly all actives have a fitted effect of over 50% in size
#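 Quantitative HTS: titrated library compounds versus trypanosomal pyruvate kinase in TEA buffer (pH 7.2) containing KCl, MgCl2, BSA and Tween-20. Reactions were initiated with ADP, 130 uM final. Kinase-Glo Plus luminescence was read after 45 min at RT.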
# RE007 growth inh = less growth of the S. pombe RE007 Vpr strain. S. pombe RE007 Vpr strain, BacTiter-Glo ATP luminescence, 24 h. Potency, µM (doses to about 92.2 µM), without a hit: at the top dose activity change, negative = less growth, hits mostly inhibitors. actives 0.21% (n = 360,000); active = well fitted falling curve with a large enough effect; inconclusive = small, poorly fitted or top-dose-only effect; inactive = no such curve, though single readings can be large or run the other way; note: % is set by controls: 0 for no effect and ±100 for the full control effect; nearly all actives have a fitted effect of over 50% in size
#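 Fission yeast RE007 carrying one integrated HIV-1 vpr copy, seeded at OD 0.01 in PMG+AL medium with 23 nL pinned compound. Grown 24 h at 30 degrees; viability read by BacTiter-Glo luminescence after 5 min.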
# Sm TGR inh = blocks Schistosoma mansoni thioredoxin glutathione reductase | purified TGR, DTNB reduction, TNB absorbance 405 nm | Q962Y6 | actives 3% (n = 360,000) | Potency, µM (doses to about 114 µM), for the others: at the highest dose activity change, negative = inhibition, actives largely listed as inhibitors; note: % is set by controls: 0 for no effect and ±100 for the full control effect; nearly all actives have a fitted effect of over 60% in size
#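 Kinetic colorimetric format: TGR-catalysed, NADPH-driven DTNB reduction monitored via TNB absorbance. Enzyme dispensed at 20 nM; compound exposure 15 min at room temperature before reaction start.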
# Giardia growth = blocks growth of Giardia lamblia trophozoites. Giardia lamblia trophozoite growth inhibition. AID 2785. actives 5% (n = 1,500). Potency, µM (titrated, usually from 57.5 µM), for inactives: at the highest dose activity change, negative = inhibition, actives largely listed as inhibitors. shares compounds with Giardia FBPA inh-1;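 note: trophozoites exposed to compound for 48 h at 37 °C; % is set by controls: 0 for no effect and ±100 for the full control effect; nearly all actives have a fitted effect of over 70% in size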
# Mammalian tox = counter-screen for Giardia aldolase inhibitors: mammalian cell toxicity; actives 4% (n = 1,500); Potency, µM (series often up to 57.5 µM), for inactives: at the top dose viability change, negative = toxicity, actives largely listed as inhibitors; AID 2786; mammalian cell viability counter-screen, qHTS; shares compounds with Giardia FBPA inh-1;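 note: Chinese hamster ovary cells used as mammalian cytotoxicity surrogate; viability measured as cellular ATP by luminescence; compound exposure lasted 48 h before reading; % is set by controls: 0 for no effect and ±100 for the full control effect; nearly all actives have a fitted effect of over 60% in size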
# Giardia FBPA inh-2 = confirmation of Giardia fructose-bisphosphate aldolase inhibitors | shares compounds with Giardia FBPA inh-1 | purified Giardia aldolase enzyme activity, qHTS | Potency, µM (highest dose often 57.5 µM), without a hit: at the highest dose activity change, negative = inhibition, hits mostly inhibitors | actives 5% (n = 1,500) | AID 2787; note: % is set by controls: 0 for no effect and ±100 for the full control effect; nearly all actives have a fitted effect of over 45% in size
# Rabbit aldolase = selectivity test for Giardia aldolase inhibitors: rabbit aldolase. shares compounds with Giardia FBPA inh-1. Rabbit muscle FBPA enzyme inhibition, selectivity counter-screen. Potency, µM (series often up to 57.5 µM), for inactives: top-dose activity, negative = inhibition, hits mostly inhibitors. actives 4% (n = 1,500). AID 2794; note: % is set by controls: 0 for no effect and ±100 for the full control effect; nearly all actives have a fitted effect of over 60% in size
# GAPDH counter = GAPDH inhibition flagged for Giardia aldolase hits; shares compounds with Giardia FBPA inh-1; AID 2795; Potency, µM (highest dose often 57.5 µM), without a hit: top-dose activity change, negative = inhibition, most hits filed as inhibitors; GAPDH coupling enzyme counterscreen, biochemical, qHTS; actives 6% (n = 1,500); note: % is set by controls: 0 for no effect and ±100 for the full control effect; nearly all actives have a fitted effect of over 55% in size
# * hit, by the source's call; ? = inconclusive; . = not tested or not shown; [ ] = another dose, or the depositor's remark. In the library only some 3.5% were active in any assay of this set; here they are far more common. Unless noted, calls come from the whole dose curve; as a rule, active = well fitted curve in the direction sought with a large enough effect; inconclusive = small, poorly fitted or top-dose-only effect, or another doubt; inactive = no such curve, though single readings can be large; an effect the other way counts as inactive or inconclusive. Potency is the fitted concentration of half-maximal effect.
SMILES,NS1 function inh,LmPK inh,Giardia FBPA inh-1,TbPYK inhibitor,RE007 growth inh,Sm TGR inh,Giardia growth,Mammalian tox,Giardia FBPA inh-2,Rabbit aldolase,GAPDH counter
Cc1ccc2oc(=O)c(/C=C(\O)c3ccco3)nc2c1,-0.3%,7.3%,19.9µM*,2.0%,-8.7%,?,12.3%,7.7%,-17.1%,0.8%,-2.2%
CN1C(=O)c2ccc(NC(=O)CSc3ccccc3)cc2C1=O,-17.2%,5.2%,1.4%,0.1%,-17.0%,-24.9%,.,.,.,.,.
N#Cc1cccc(NC(=O)C2CCN(c3nc(-c4ccc(Cl)cc4)no3)CC2)c1,.,.,.,-7.2%,.,19.5%,.,.,.,.,.
Cc1csc2nc(COc3ccccc3NC(=O)c3ccco3)cc(=O)n12,.,.,.,-2.5%,.,6.7%,.,.,.,.,.
O=C(NCCCNc1ccc([N+](=O)[O-])cc1)C(F)(F)F,12.6%,6.1%,0.2%,-5.2%,-9.1%,5.8%,.,.,.,.,.
COCCNC(=S)NN=C1CCCCCC1,3.5%,6.8%,19.9µM*,-0.7%,7.6%,-16.5%,28.8%,-8.9%,10.3%,9.9%,18.9%
CC[C@]12CCCN3CCc4c(n(c5ccccc45)C(=O)C1)[C@H]32,.,.,5.2%,.,.,.,.,.,.,.,.
COc1ccc(NN=Nc2nc3c([nH]2)c(=O)n(C)c(=O)n3C)cc1,4.8%,-5.5%,17.7µM*,?,4.8%,17.8µM*,?,-10.5%,12.6µM*,?,?
Cc1ccccc1-c1nc(CS(=O)CC(=O)NC2CCCC2)c(C)o1 (stereo not drawn),20.6%,7.8%,.,-12.7%,-6.7%,0.0%,.,.,.,.,.
COc1ccc(-c2nc(SCC(=O)Nc3ccc4c(c3)OCCO4)c(-c3ccc(C)cc3)[nH]2)cc1OC,.,.,.,-7.0%,.,1.7%,.,.,.,.,.
C=CCn1c(-c2ccncc2)n[nH]c1=S,1.5%,-2.7%,2.51µM*,?,-5.6%,-0.6%,-11.9%,-13.2%,6.4%,3.6%,15.0%
Cc1ccc(Nc2nc(C)c(NC(=O)c3ccc(C)cc3)c(Nc3ccc(C)cc3)n2)cc1,.,.,.,-9.6%,.,-0.1%,.,.,.,.,.
CSCCC(=O)Nc1nc(-c2ccccn2)cs1,.,8.7%,15.8µM*,-8.8%,-0.7%,-21.4%,14.1µM*,-21.3%,-4.5%,-4.1%,-3.2%
Cc1nc2c(=O)n(C)c(=O)nc-2n(C)n1,-42.6%,-0.4%,?,4.2%,?,?,5.01µM*,15.8µM*,3.98µM*,3.98µM*,2.24µM*
C=CCc1cc(OC)ccc1OCCCCn1cncn1,-28.6%,-1.7%,31.6µM*,14.9%,-3.6%,?,?,12.1%,0.6%,12.7%,-6.8%
C/C(=N\NC(=O)c1ccc(Cl)c(Cl)c1)c1ccccn1,-12.6%,-3.8%,?,0.3%,?,-0.1%,-2.6%[38.3 µM],2.91µM*,0.6%,-3.9%,1.2%
CCOC(=O)c1c(NC(=O)CSc2cn(CCNC(=O)c3c(F)cccc3F)c3ccccc23)sc2c1CCC2,.,.,.,-1.4%,.,0.4%,.,.,.,.,.

# Compound activity (PubChem)
